The campaign covered roughly 53,000 sequences. About 3,700 (7%) were called active. Only a selection was taken, and actives are over-represented in it overall. Values without a mark were called inactive.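 How the source made its calls: active means gene knockdowns whose robust z-score for IL-1 alpha signal is at least 2 or at most -2, so actives lie on both sides; inactive means the rest.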
Experiment: Components of the Cytosolic LPS Sensing Pathway: Gene Identification via Genome-wide siRNA Screen;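 further: robust z of the log signal after scaling to non-targeting control siRNA wells of the plate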
Conditions: RAW264.7 macrophages, IL-1a HTRF, actives lie on both sides, screened at 100 nM (by protocol), cells primed 5 h with Pam3CSK4 first
Method in brief: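 Read-out: IL-1a HTRF on supernatant, divided by plate negative-control median ×100, log-transformed and converted to robust z-score. Cells were RAW264.7 given 100 nM siRNA, Pam3CSK4-primed 5 hours, then LipidA-transfected 24 hour.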
GGAAGAAGAAAGAUUCAAATT against Bcan showed a z-score of -0.862.
For GGACAACGAGUGUCUGGGUTT against Cx3cr1, the z-score was 4.8 (active).
CUUACGAUACAUAAGAGAATT against Zfp457 showed a z-score of 0.364.
Sequence GGAAUUUUGCCAGCAAAUGTT against Edaradd has a z-score of 0.624.
GGAUGAAGAUGAAAAAGAUTT against Hoxc9 showed a z-score of -0.247.
With GGAAGCUGGCAAGUUUAUGTT against Cfap161 the z-score was -0.159.
GGGUUUCCAAGAAGGAAGCTT against Utp25 gave a z-score of 0.852.
For GGUGACUUCCACUCUAACUTT against Sohlh2, the z-score was -2.57 (active).
GGCAUGUGGAAAACCUCCUTT against Lrrc46 gave a z-score of -0.413.
Work on GGUAAUUGAGUUUGACGAUTT against Ptprf yielded a z-score of 0.585.
In the case of GCCAAUGCAGGGUAAGUACTT against Tmtc2, the z-score is reported as -2.83 (active).
For CCAUAUACCCUCGAUGCCATT against Abhd16b, the z-score was -2.76 (active).
GGCUCACGCUCGUUACCUATT against Nwd1 gave a z-score of -1.86.
For GGCUGCUACUUCAGACAGCTT against Pou6f2, the z-score was -0.163.
GGAAGGAGAACAUUCCUUUTT against Ces1d gave a z-score of -0.198.
For GGACAGAUUUUCACCAUUCTT against Slc1a4, the z-score was -0.593.
Sequence GGAGUUCUUCUUCAAUGAGTT against Kcnd3 has a z-score of -1.3.
For GGGAAGUUUGGUUCUUUGGTT against Msn, the z-score was 0.749.
In the case of GGAGAAGGCAACUUCUGUUTT against Zfp641, the z-score is reported as 0.19.
In the case of GGCAUCAAAAAGCAGACAATT against Erich2, the z-score is reported as -1.98.
GCACUGAACUUUCCUGACCTT against Ppdpf showed a z-score of 1.78.
With GGCAGAAACAGUCCUUGUUTT against Gfra4 the z-score was -1.54.
Work on GGGCCAAGAGCUUCUUUGATT against Ahr yielded a z-score of -1.46.
For GGUGAGCACUAAAUGCAGATT against Cldn16, the z-score was 0.892.
CCCAAAUGAUUGGAUCUGUTT against Cd40lg gave a z-score of 0.273.
GUACUUGAAACGAACUGGATT against B4galnt4 showed a z-score of -1.68.
With CCUAAACUCAGUGCCUCAGTT against Mrps36 the z-score was 0.579.
With GGAAUACUCCAGUAUCUCCTT against 9130401M01Rik the z-score was -0.753.
GCUCUCCAUUACGUGCUUGTT against Rrp9 showed a z-score of 1.39.
For GCCAGAUCUGUUAACCGCCTT against Gzmk, the z-score was 2.15 (active).

Source: PubChem BioAssay AID1508600 (Functional Genomics Laboratory (NCATS/FGL), 2020)
